In the supplement of paper PMC8975748:
Structures can show the parent of a compound that is named as a salt.

Test system: Saccharomyces cerevisiae BY4741 SeMeCo community
Experiment: z-score of subpopulation abundance vs DMSO median, subpopulation auxotrophic for U; higher = larger share of this subpopulation than in DMSO controls
Details: 10 µM; 24 h; SM minimal medium; subpopulation (auxotrophy): U
Protocol: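 Fluorescent four-plasmid SeMeCo (self-establishing metabolically cooperating S. cerevisiae BY4741 community; plasmids pH-mRuby2, pL-mWasabi, pU-eCFP, pM-TagRFP657) was grown 24 h in minimal SM medium with each Selleck FDA-approved drug at 10 µM in 384-well plates. Cells were fixed and imaged by high-content confocal microscopy. For each auxotrophic subpopulation (and the prototroph), a z-score gives the deviation from the DMSO vehicle-control population median.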

Which “z-score of subpopulation abundance” value does the source give for `O=c1[nH]c2ccccc2n1CCCN1CCC(n2c(=O)[nH]c3cc(Cl)ccc32)CC1` [Domperidone] here?
Its value is 0.4.

With `COc1ccc2c(c1)[C@]13CCCC[C@@H]1[C@H](C2)N(C)CC3` [Dextromethorphan hydrobromide hydrate] as the molecule, how does the “z-score of subpopulation abundance” value read?
The value was 0.26.

Which “z-score of subpopulation abundance” value does the source give for `CC[C@H]1CN2CC[C@]3(C(=O)Nc4ccccc43)[C@@H]2C[C@@H]1/C(=C\OC)C(=O)OC` [Rhynchophylline] here?
The value was 0.63.

For `CCOC(=O)Nc1ccc(NCc2ccc(F)cc2)cc1N` [Retigabine 2HCl], which “z-score of subpopulation abundance” value is on record?
Its value is -0.66.

`C[N+]1(C)[C@@H]2C[C@@H](OC(=O)[C@H](CO)c3ccccc3)C[C@H]1[C@@H]1O[C@@H]12` [Methscopolamine] was tested. Which “z-score of subpopulation abundance” value did it give?
Its value is 0.61.

How did the “z-score of subpopulation abundance” value turn out when `CN(C)[C@@H]1C(=O)C(C(N)=O)=C(O)[C@@]2(O)C(=O)C3=C(O)c4c(O)cccc4[C@@](C)(O)[C@H]3[C@H](O)[C@@H]12` [Oxytetracycline (Terramycin)] was run?
The value was 0.03.

With `CN1C(=O)COc2c(C(=O)NC3CN4CCC3CC4)cc(Cl)cc21` (stereo not given) [Azasetron HCl] as the molecule, how does the “z-score of subpopulation abundance” value read?
The value was 0.36.

How did the “z-score of subpopulation abundance” value turn out when `C[N+]12CCC(CC1)C(OC(=O)C(O)(c1ccccc1)c1ccccc1)C2` (stereo not given) [Clidinium Bromide] was run?
Its value is 0.71.

Which “z-score of subpopulation abundance” value does the source give for `O=[N+]([O-])C(Br)(CO)CO` [Bronopol] here?
Its value is 1.02.

How did the “z-score of subpopulation abundance” value turn out when `CC[N+](C)(CC)CCOC(=O)C(O)(c1ccccc1)c1ccccc1` [Methylbenactyzine Bromide] was run?
The value was -0.09.

For `CN(C)[C@@H]1C(=O)C(C(N)=O)=C(O)[C@@]2(O)C(=O)C3=C(O)c4c(O)cccc4[C@@](C)(O)[C@H]3[C@H](O)[C@@H]12` [Oxytetracycline Dihydrate], which “z-score of subpopulation abundance” value is on record?
The value was 0.11.

With `CC(C)(O)C(Cl)(Cl)Cl` [Chlorobutanol] as the molecule, how does the “z-score of subpopulation abundance” value read?
Its value is 0.13.

`COc1cc2c(cc1OC)C1CC(=O)C(CC(C)C)CN1CC2` (stereo not given) [Tetrabenazine (Xenazine)] was tested. Which “z-score of subpopulation abundance” value did it give?
Its value is -1.18.

`Cn1cc(C2=C(c3cn(C4CCN(Cc5ccccn5)CC4)c4ccccc34)C(=O)NC2=O)c2ccccc21` was tested. Which “z-score of subpopulation abundance” value did it give?
Its value is 1.48.

Which “z-score of subpopulation abundance” value does the source give for `Oc1cc(Cl)ccc1Oc1ccc(Cl)cc1Cl` [Triclosan] here?
The value was -0.09.

`CC[C@@H](C(N)=O)N1CCCC1=O` [Levetiracetam] was tested. Which “z-score of subpopulation abundance” value did it give?
The value was 0.

How did the “z-score of subpopulation abundance” value turn out when `N[C@@H]1C[C@H]1c1ccccc1` [Tranylcypromine (2-PCPA) HCl] was run?
Its value is -0.01.

How did the “z-score of subpopulation abundance” value turn out when `COc1ccc2[nH]cc(CCN)c2c1` [5-Methoxytryptamine] was run?
Its value is 1.12.

With `C[C@@H]1O[C@@H](O[C@H]2C[C@@H](O)[C@]3(CO)[C@H]4[C@H](O)C[C@]5(C)[C@@H](C6=CC(=O)OC6)CC[C@]5(O)[C@@H]4CC[C@]3(O)C2)[C@H](O)[C@H](O)[C@H]1O` [Ouabain] as the molecule, how does the “z-score of subpopulation abundance” value read?
The value was 0.18.

`NC(=O)CN1CCCC1=O` [Piracetam] was tested. Which “z-score of subpopulation abundance” value did it give?
Its value is -0.08.

For `C[C@@H]1CC[C@H]2[C@@H](C)C(=O)O[C@@H]3O[C@@]4(C)CC[C@@H]1[C@]32OO4` [Artemisinin], which “z-score of subpopulation abundance” value is on record?
The value was 0.61.

`C=C[C@H]1CN2CC[C@H]1C[C@H]2[C@H](O)c1ccnc2ccccc12` [Cinchonidine] was tested. Which “z-score of subpopulation abundance” value did it give?
Its value is 0.59.

Which “z-score of subpopulation abundance” value does the source give for `CC(=O)O[C@H]1C[C@@H]2CC[C@@H]3[C@H](CC[C@@]4(C)[C@H]3C[C@H]([N+]3(C)CCCCC3)[C@@H]4OC(C)=O)[C@@]2(C)C[C@@H]1[N+]1(C)CCCCC1` [Pancuronium dibromide] here?
The value was 0.25.

How did the “z-score of subpopulation abundance” value turn out when `O=C(O[C@H]1C[N+]2(CCCOc3ccccc3)CCC1CC2)C(O)(c1cccs1)c1cccs1` [Aclidinium Bromide] was run?
Its value is 0.94.

How did the “z-score of subpopulation abundance” value turn out when `CCOC(=O)Nc1ccc(NCc2ccc(F)cc2)cc1N` [Retigabine] was run?
The value was -0.91.

For `O=C(O[C@H]1C[C@H]2CC[C@@H](C1)[N+]21CCCC1)C(O)(c1ccccc1)c1ccccc1` [Trospium chloride], which “z-score of subpopulation abundance” value is on record?
Its value is -0.17.

With `Nc1nc(N)nc(NC2CC2)n1` [Cyromazine] as the molecule, how does the “z-score of subpopulation abundance” value read?
The value was 0.89.

With `N#Cc1nn(-c2c(Cl)cc(C(F)(F)F)cc2Cl)c(N)c1[S+]([O-])C(F)(F)F` (stereo not given) [Fipronil] as the molecule, how does the “z-score of subpopulation abundance” value read?
The value was -0.36.

How did the “z-score of subpopulation abundance” value turn out when `C=C(C)[C@H]1Cc2c(ccc3c2O[C@@H]2COc4cc(OC)c(OC)cc4[C@@H]2C3=O)O1` [Rotenone (Barbasco)] was run?
Its value is -0.02.

Which “z-score of subpopulation abundance” value does the source give for `CCC1=C[C@H]2CN3CCc4c([nH]c5ccccc45)[C@](C(=O)OC)(C2)[C@H]13` [Catharanthine] here?
Its value is 0.69.

With `CC(C)N(CCC(C(N)=O)(c1ccccc1)c1ccccn1)C(C)C` (stereo not given) [Disopyramide] as the molecule, how does the “z-score of subpopulation abundance” value read?
Its value is -1.21.

`CCN(CC)CCOC(=O)C(O)(c1ccccc1)c1ccccc1` [Benactyzine hydrochloride] was tested. Which “z-score of subpopulation abundance” value did it give?
Its value is 1.08.

With `Oc1cccc2cccnc12` [8-Hydroxyquinoline] as the molecule, how does the “z-score of subpopulation abundance” value read?
Its value is -0.25.

Which “z-score of subpopulation abundance” value does the source give for `C[CH2][Hg][S]c1ccccc1C(=O)[O-].[Na+]` [Thimerosal] here?
Its value is -3.69.

For `CN(C)C(=O)Oc1cccc([N+](C)(C)C)c1` [Neostigmine Bromide], which “z-score of subpopulation abundance” value is on record?
Its value is -0.26.

With `C=CC[C@]1(O)CC[C@H]2[C@@H]3CCC4=CC(=O)CCC4=C3C=C[C@@]21C` [Altrenogest] as the molecule, how does the “z-score of subpopulation abundance” value read?
The value was -1.52.

`CCCN1C[C@H](CSC)C[C@@H]2c3cccc4[nH]cc(c34)C[C@H]21` [Pergolide Mesylate] was tested. Which “z-score of subpopulation abundance” value did it give?
The value was -0.62.

`CN1c2ccccc2C(NCCCCCCC(=O)O)c2ccc(Cl)cc2S1(=O)=O` (stereo not given) [Tianeptine sodium] was tested. Which “z-score of subpopulation abundance” value did it give?
Its value is -0.4.

How did the “z-score of subpopulation abundance” value turn out when `Cc1cc(O)ccc1Cl` [Chlorocresol] was run?
The value was -0.59.

For `C#C[C@]1(O)C=C[C@H]2[C@@H]3CCC4=CC(=O)CC[C@@H]4[C@H]3CC[C@@]21CC` [Gestodene], which “z-score of subpopulation abundance” value is on record?
Its value is -0.99.
